PubChem BioAssay AID463173 (ICCB-Longwood Screening Facility, Harvard Medical School, 2010)
Screen size: about 52,000 compounds; about 4,300 (8.3%) were called active. Rule as the data show it: active = survival mostly below about 52% (no sharp cut-off); inactive = mostly above about 56%. What follows is part of a selection rich in actives, with near analogues and random picks from the rest.

Each compound was assayed on DeltatarO mutant (assay: growth inhibition of S. aureus wild type versus tarO mutant, primary screen, teichoic acid synthesis inhibitors, RN4220, OD600 (AID 463173)). Details: OD600, 18 h, stronger effect = lower value, screened at 18.75 µg/mL (by protocol).

| Compound | survival |
| --- | --- |
| O=C(Cn1cc(SCc2c(F)cccc2Cl)c2ccccc21)N1CCCC1 | 74% (inactive) |
| COc1ccc(C(C)=O)cc1CSc1nc(NCCc2ccccc2)c2ccccc2n1 | 60% (inactive) |
| CCN(C(=O)c1cnc(N2CCOCC2)c2ccccc12)c1cc(C)ccc1C | 94% (inactive) |
| CCCCNC(=O)Cn1c(=O)cc(C)c2c(C)nn(-c3ccc(CC)cc3)c21 | 55% (inactive) |
| COc1cccc(Cn2c(SCC(=O)N(C)c3ccccc3)nc3ccccc32)c1 | -4% (active) |
| CC(CCc1ccccc1)NC(=O)Cn1ncc2c3ccccc3n(Cc3ccccc3F)c2c1=O (stereo not drawn) | 92% (inactive) |
| O=C(CC1(c2ccc(Cl)cc2)C(=O)c2ccccc2C1=O)N1CCOCC1 | 79% (inactive) |
| CN(C)CCNC(=O)C(=O)NCC(c1ccc2c(c1)OCO2)N1CCOCC1 (stereo not drawn) | 69% (inactive) |
| CC1=C(c2ccc(C)c(C)c2)S(=O)(=O)N=C1N1CCC(C(=O)N2CCC(C(N)=O)CC2)CC1 | -2% (active) |
| Cc1ccc(-c2nc3nc(C)cc(Nc4ccccc4O)n3n2)cc1 | 75% (inactive) |
| CCNC(=O)C1CCCN(c2ncnc3onc(C)c23)C1 (stereo not drawn) | 101% (inactive) |
| CCc1ccccc1NC(=O)CSc1nnc(COc2ccccc2Cl)o1 | 66% (inactive) |
| COc1cccc(CN(Cc2ccco2)C(c2ccc(OC)c(OC)c2)c2nnnn2Cc2ccccc2)c1 (stereo not drawn) | 67% (inactive) |
| O=C(CSc1oc(-c2ccc(F)cc2)nc1S(=O)(=O)c1ccccc1)c1ccc(Cl)cc1 | 55% (inactive) |
| COc1cc(C)ccc1OCCCn1c(-c2ccc(Cl)cc2)nc2ccccc2c1=O | 62% (inactive) |
| Cc1cccc(C(=O)Nc2ccc3oc(-c4cccc5c(Br)cccc45)nc3c2)c1 | 67% (inactive) |
| CC(=O)Nc1ccc(-n2cc3c(c2-c2ccc(C)cc2)c(=O)n(C)c(=O)n3C)cc1 | 92% (inactive) |
| COc1ccc(-c2nc3ccc(NS(=O)(=O)c4ccc(Cl)cc4)cc3o2)cc1 | 23% (active) |
| CCOC(=O)c1noc2ncn(CC(=O)Nc3cc(Cl)ccc3OC)c(=O)c12 | 92% (inactive) |
| COc1ccccc1CNC(=O)CCC1N=C2c3ccccc3N=C(SCc3ccc(C)cc3)N2C1=O (stereo not drawn) | 112% (inactive) |
| CCOc1ccc(NC(=O)c2ncn(-c3ccccc3)n2)cc1 | 83% (inactive) |
| COc1ccc(-c2noc(-c3ccc(N4CCN(c5ccccc5)CC4)c([N+](=O)[O-])c3)n2)cc1 | 49% (inactive) |
| Cc1ccc(NC(=O)C2CCN(S(=O)(=O)c3cccs3)CC2)cc1 | 40% (active) |
| CC(C)OC(=O)Cn1nnc(-c2ccccc2)n1 | 82% (inactive) |

| Compound | survival |
| --- | --- |
| CCc1ccc2c(c1)NC(c1ccc(C)cc1)=NC(c1cccs1)=N2 | 68% (inactive) |
| Cc1ccc(CNC(=O)CCCCn2c(=O)c3ccccc3n(Cc3ccc(Cl)cc3)c2=O)cc1 | 105% (inactive) |
| Cc1ccc(C)c(CN2C(=O)c3ccccc3Sc3ccc(C(=O)NCc4ccco4)cc32)c1 | 17% (active) |
| O=C1/C(=C/C2=Cc3ccccc3OC2)SC(=S)N1C1CCS(=O)(=O)C1 (stereo not drawn) | 44% (active) |
| Cc1ccc(CCNC(=O)c2cn(C)c3ccc(S(=O)(=O)N4CCC(C)CC4)cc3c2=O)cc1 | 72% (inactive) |
| COCCNc1cc(N2CCN(C3CCCCC3)CC2)c2noc3c2c1C(=O)c1ccccc1-3 | 57% (inactive) |
| CCOC(=O)c1ccc(N2C(=O)c3[nH]nc(-c4ccccc4)c3C2c2ccc(C(C)C)cc2)cc1 (stereo not drawn) | 105% (inactive) |
| COc1ccc(-c2nn(-c3ccccc3)cc2C2NC(=O)NC(C)=C2C(=O)OC(C)C)cc1Cl (stereo not drawn) | 106% (inactive) |
| CCCCNC(=O)C1CCCN(Cc2nc(-c3ccc(Cl)cc3)oc2C)C1 (stereo not drawn) | 77% (inactive) |
| Cc1ccc(Cl)cc1NC(=O)c1oc2ccc(S(=O)(=O)N3CCCCCC3)cc2c1C | 93% (inactive) |
| Cc1ccccc1-c1ncnn1-c1sc2c(c1C#N)CCCCC2 | 72% (inactive) |
| Cc1ccc(Cl)cc1N1CCN(CCCNC(=O)c2ccc3nc(N4CCCCC4)sc3c2)CC1 | 77% (inactive) |
| COc1ccc(C(=O)/C=C\Nc2ccc(S(=O)(=O)N=C(N)N)cc2)cc1OC | 76% (inactive) |
| Cc1cc(F)ccc1NC(=O)C1CCN(C(=O)c2cnn(-c3ccccc3)c2-n2cccc2)CC1 | 80% (inactive) |
| CCC(=O)N1c2ccccc2CC1C(=O)NCCc1ccccc1C (stereo not drawn) | 71% (inactive) |
| CC(C)c1nnc(NC(=O)c2nc(SCc3ccc(F)cc3)ncc2Cl)s1 | 24% (active) |
| COC(=O)CSc1nnc(COc2cccc3ccccc23)o1 | 46% (active) |
| CCCN(C(=O)c1cc2c(s1)-c1c(C)cccc1OC2)c1ccc(OCC)cc1 | 98% (inactive) |
| Nc1c(C(=O)c2ccc(F)cc2)sc(Nc2ccccc2F)c1S(=O)(=O)c1ccc(Br)cc1 | 67% (inactive) |
| CCN(c1cccc(C)c1)S(=O)(=O)c1ccc2[nH]cc(C(=O)NCCCOC)c(=O)c2c1 | 67% (inactive) |
| COCCc1nn2c(=O)cc(COC(=O)c3ccccc3C)nc2s1 | -5% (active) |
| CCn1c(CN2CCOCC2)nc2cc(NC(=O)c3cc(OC)c(OC)c(OC)c3)ccc21 | 89% (inactive) |
| NC(=O)N/N=C/c1ccc(-c2ccc(Cl)cc2)o1 | 87% (inactive) |
| Cc1ccc(CNC(=O)CCCN2C(=O)CCn3nc(-c4cn(C)c5ccccc45)cc32)cc1 | 87% (inactive) |

| Compound | survival |
| --- | --- |
| Cc1cc(C)c2c(-n3cccc3)c(C(=O)NCCc3ccccc3)sc2n1 | 90% (inactive) |
| Cc1ccc(S(=O)(=O)Nc2cccc(-c3ccc(N4CCC(C)CC4)nn3)c2)s1 | -1% (active) |
| c1ccc(C(c2cccs2)c2c[nH]c3ccccc23)cc1 (stereo not drawn) | -1% (active) |
| Cc1ccc2cccc(NC(=O)COc3cc(C)c(Cl)c(C)c3)c2n1 | 75% (inactive) |
| Cc1cccc(NC(=O)Cn2nc(C)c3nn(-c4ccc(Cl)cc4)c(C)c3c2=O)c1C | 94% (inactive) |
| CC1=Nc2cc(C(=O)NC3CCCC3)ccc2Sc2ccc(C)cc21 | 59% (inactive) |
| CCOc1ccc(NC(=O)NCc2cccn2Cc2ccccc2)cc1 | 72% (inactive) |
| Cc1cc(C)c2c(=O)cc(C(=O)Nc3sc4c(c3C#N)CCCC4)oc2c1 | 12% (active) |
| CCCS(=O)(=O)c1ncc(Cl)c(C(=O)Nc2scc(-c3ccccc3)c2C(=O)OCC)n1 | 25% (active) |
| COc1ccccc1N1CCN(C(=O)c2cnn(-c3ccc(F)cc3F)c2C2CCNCC2)CC1 | 32% (active) |
| CCOC(=O)c1c(C)sc(-c2c(-c3ccc4c(c3)OCCO4)[nH]c3c2c(=O)n(C)c(=O)n3C)c1O | 128% (inactive) |
| COc1cc(NC(=O)C2CCN(c3cnccn3)CC2)cc(OC)c1 | 79% (inactive) |
| CC(C)Sc1oc(-c2cccs2)nc1S(=O)(=O)c1ccc(Cl)cc1 | 66% (inactive) |
| COc1ccc(C(=O)NCC(c2cccnc2)N2CCc3ccccc32)cc1 (stereo not drawn) | 46% (active) |
| CCOc1ccc(CNC(=O)Cc2ccc(NC(=O)N3CCCCc4ccccc43)cc2)cc1OC | 85% (inactive) |
| O=C(CSc1nc(-c2ccc(F)cc2)[nH]c1-c1ccccc1)Nc1ccccc1 | 67% (inactive) |
| COc1ccccc1NC(=O)Cn1nnc(C(=O)NCc2ccc3c(c2)OCO3)c1N | 103% (inactive) |
| Cc1ccccc1-c1nc(CS(=O)(=O)CC(=O)Nc2c(C)cccc2C)c(C)o1 | 92% (inactive) |
| COc1cc(C2NC(=O)NC(C)=C2C(=O)Nc2cc(C)cc(C)c2)ccc1O (stereo not drawn) | 38% (active) |
| Cc1ccc2onc(CNC(=O)NCc3cccc(Cl)c3)c2c1 | 72% (inactive) |
| COc1ccc(OCC(=O)N2CCC(c3nc4ccccc4s3)CC2)cc1 | 68% (inactive) |
| COC(=O)c1cccc(NC(=O)C2CCN(S(=O)(=O)Cc3ccccc3)CC2)c1C | 77% (inactive) |
| CCC(c1nnnn1CCOC)N1CCN(c2cccc(C(F)(F)F)c2)CC1 (stereo not drawn) | 107% (inactive) |
| COc1cc2ccccc2cc1C(=O)Nc1cccc(-c2nc3ccccc3o2)c1 | 7% (active) |

| Compound | survival |
| --- | --- |
| COc1cc(C(=O)Nc2ccccc2-c2nc(-c3ccc(C)cc3)no2)cc(OC)c1OC | 53% (inactive) |
| Nc1cccc(-c2cn3ccccc3n2)c1 | 96% (inactive) |
| N#Cc1c(-n2ncnc2-c2cccc(Br)c2)sc2c1CCCCC2 | 23% (active) |
| Cc1ccc(/C=C/c2onc(C)c2S(=O)(=O)N2CCC(C(=O)NCc3ccc(OC(C)C)cc3)CC2)cc1 | 69% (inactive) |
| CCOc1ccc(S(=O)(=O)NCCc2sc3nc(-c4ccc(C)cc4)nn3c2C)cc1 | 109% (inactive) |
| CCn1c(=O)c2cc(C(=O)N(CCCOC(C)C)Cc3ccco3)sc2c2ccccc21 | 8% (active) |
| O=C(CN1CCCC1)N1c2ccccc2Sc2ccccc21 | 88% (inactive) |
| CCOC(=O)c1ccc(N2C(=O)c3[nH]nc(-c4ccccc4)c3C2c2cccs2)cc1 (stereo not drawn) | 123% (inactive) |
| CCCCOC(=O)c1ccc(NC(=O)c2ccc3c(c2)CCN3S(C)(=O)=O)cc1 | 96% (inactive) |
| Cc1cc2oc(C(=O)Nc3ccc(S(=O)(=O)N4CCC(C)CC4)cc3)cc(=O)c2cc1C | 72% (inactive) |
| COc1ccc(/C=C\c2onc(C)c2S(=O)(=O)N2CCC(C(=O)Nc3cccc(OC)c3)CC2)cc1 | 97% (inactive) |
| O=c1cc(COc2ccccc2Cl)nc2scc(-c3ccccc3)n12 | 81% (inactive) |
| Cc1cccc(NC(=O)CSc2ncc(-c3ccccc3)[nH]2)c1C | 51% (inactive) |
| Cc1ccc(CN(Cc2ccco2)C(=O)c2cccc(C)c2)cc1 | 68% (inactive) |
| Cc1ccc(NC(=O)CCC(=O)N2Cc3ccccc3Oc3ncccc32)cc1Cl | 83% (inactive) |
| O=C(Nc1ccc(-c2nc3ccccc3s2)c(O)c1)c1ccc(Br)cc1 | 87% (inactive) |
| CSc1cccc(NC(=O)Cn2nc(C)c3sc4ccccc4c3c2=O)c1 | 83% (inactive) |
| COC(=O)c1cc2sc(C)cc2n1Cc1ccc(Br)cc1F | 89% (inactive) |
| COc1ccc(NS(=O)(=O)c2ccc3[nH]c(=O)ccc3c2)cc1OC | 98% (inactive) |
| O=C(Nc1c(-c2ccccc2)nc2ccccn12)c1ccccc1F | 48% (inactive) |
| O=C(Nc1ccccc1)c1ccc(Cl)c(S(=O)(=O)Nc2ccccc2)c1 | 43% (active) |
